Data from PubChem BioAssay (NCI).
“And” between values parts separate entries of the source, which are not always exact repeats. Equal values may be shown once. The panel holds about 83,000 compounds, 20% with a hit somewhere; the sample as a whole holds those more often.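 Note: values are percent growth. 100 is the growth of untreated cells, values between 100 and 0 indicate rising inhibition; between -100 and 0 indicates cell death.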 The source made the active and inactive calls. Rule for the calls: active = growth percent below 10; inactive = the rest.

Legend:
Test in all cases: NCI-60 one-dose screen, 48 h (100 = growth as untreated, 0 = no growth, -100 = all killed)
DU-145 prostate = system: DU-145 prostate
K-562 leukemia = system: K-562 leukemia
MALME-3M melanoma = system: MALME-3M melanoma
MDA-MB-231 breast = system: MDA-MB-231 breast
RXF 393 renal = system: RXF 393 renal
SF-268 CNS = system: SF-268 CNS
SF-295 CNS = system: SF-295 CNS
SF-539 CNS = system: SF-539 CNS
UACC-257 melanoma = system: UACC-257 melanoma
M14 melanoma = system: M14 melanoma

Measured: growth

Cc1nn(-c2nc(-c3cc4ccccc4oc3=O)cs2)c(C)c1N=Nc1ccccc1
inactive: DU-145 prostate; 10 µM unless noted 90.4% | K-562 leukemia; 10 µM unless noted 93% | MALME-3M melanoma; 10 µM unless noted 96.5% | MDA-MB-231 breast; 10 µM unless noted 87.8% | RXF 393 renal; 10 µM unless noted 112% | SF-268 CNS; 10 µM unless noted 105% | SF-295 CNS; 10 µM unless noted 104% | SF-539 CNS; 10 µM unless noted 102% | UACC-257 melanoma; 10 µM unless noted 103% | M14 melanoma; 10 µM unless noted 110%

COC(=O)c1nc(-c2ccc(C)cc2)oc1Sc1ccc(C)cc1
inactive: DU-145 prostate; 10 µM unless noted 110% | K-562 leukemia; 10 µM unless noted 82% | MALME-3M melanoma; 10 µM unless noted 122% | MDA-MB-231 breast; 10 µM unless noted 96.1% | RXF 393 renal; 10 µM unless noted 108% | SF-268 CNS; 10 µM unless noted 103% | SF-295 CNS; 10 µM unless noted 114% | SF-539 CNS; 10 µM unless noted 96.8% | UACC-257 melanoma; 10 µM unless noted 102% | M14 melanoma; 10 µM unless noted 93.2%

COc1ccc(C(=O)/C=C/c2ccc(OCc3cccc(C(F)(F)F)c3)c(OC)c2)cc1OC
active: MDA-MB-231 breast; 100 µM -12.9% | RXF 393 renal; 100 µM -13%
inactive: DU-145 prostate; 10 µM 72.7% | DU-145 prostate; 100 µM 19.4% | K-562 leukemia; 10 µM 39.1% | K-562 leukemia; 100 µM 12.2% | MALME-3M melanoma; 10 µM 97.7% | MALME-3M melanoma; 100 µM 23.5% | MDA-MB-231 breast; 10 µM 79.9% | RXF 393 renal; 10 µM 97.7% | SF-268 CNS; 10 µM 86.4% | SF-268 CNS; 100 µM 14.6% | SF-295 CNS; 10 µM 98.2% | SF-295 CNS; 100 µM 21.7% | SF-539 CNS; 10 µM 103% | SF-539 CNS; 100 µM 12% | UACC-257 melanoma; 10 µM 93.9% | UACC-257 melanoma; 100 µM 28.7% | M14 melanoma; 10 µM 85.3% | M14 melanoma; 100 µM 35.4%

Nc1nc2c(s1)CCc1cn(S(=O)(=O)c3ccccc3)cc1-2
inactive: DU-145 prostate; 10 µM unless noted 100% and 114% | K-562 leukemia; 10 µM unless noted 88.6% and 88.2% | MALME-3M melanoma; 10 µM unless noted 107% and 98% | MDA-MB-231 breast; 10 µM unless noted 80.5% and 112% | RXF 393 renal; 10 µM unless noted 100% and 110% | SF-268 CNS; 10 µM unless noted 80.6% and 97.7% | SF-295 CNS; 10 µM unless noted 94.6% and 106% | SF-539 CNS; 10 µM unless noted 90.9% and 97.8% | UACC-257 melanoma; 10 µM unless noted 86.6% and 112% | M14 melanoma; 10 µM unless noted 90.4% and 101%

Nc1ccc(/C=N/Nc2ccnc3c(N)cccc23)c2cccnc12
inactive: MALME-3M melanoma; 10 µM unless noted 104% | UACC-257 melanoma; 10 µM unless noted 88.1%
active: DU-145 prostate; 10 µM unless noted -49.1% | K-562 leukemia; 10 µM unless noted -55.7% | MDA-MB-231 breast; 10 µM unless noted -66.6% | RXF 393 renal; 10 µM unless noted -72.5% | SF-268 CNS; 10 µM unless noted -61.8% | SF-295 CNS; 10 µM unless noted -75.6% | SF-539 CNS; 10 µM unless noted -94.9% | M14 melanoma; 10 µM unless noted -78.6%

Cc1ccc(Cl)cc1N1CCN(C(=O)[C@@H]2C[C@@H]2c2ccc(F)cc2)CC1
inactive: DU-145 prostate; 10 µM unless noted 114% | K-562 leukemia; 10 µM unless noted 75.6% | MALME-3M melanoma; 10 µM unless noted 95% | MDA-MB-231 breast; 10 µM unless noted 102% | RXF 393 renal; 10 µM unless noted 103% | SF-268 CNS; 10 µM unless noted 90.1% | SF-295 CNS; 10 µM unless noted 88.9% | SF-539 CNS; 10 µM unless noted 95.6% | UACC-257 melanoma; 10 µM unless noted 95.4% | M14 melanoma; 10 µM unless noted 93.4%

O=C1/C(=C/c2ccc(-c3cccc(C(F)(F)F)c3)o2)SC(=S)N1CCc1ccc(O)cc1
inactive: DU-145 prostate; 10 µM unless noted 12.8% | K-562 leukemia; 10 µM unless noted 20.6% | MALME-3M melanoma; 10 µM unless noted 71.6% | MDA-MB-231 breast; 10 µM unless noted 90.5% | RXF 393 renal; 10 µM unless noted 82.2% | SF-268 CNS; 10 µM unless noted 56.8% | SF-295 CNS; 10 µM unless noted 96.6% | SF-539 CNS; 10 µM unless noted 76.2% | UACC-257 melanoma; 10 µM unless noted 95% | M14 melanoma; 10 µM unless noted 57.5%

CCCNNC(=O)/C=C/c1ccc(CNCCc2c(C)[nH]c3ccccc23)cc1
inactive: DU-145 prostate; 10 µM unless noted 24.4% [2.5 µM] | K-562 leukemia; 10 µM unless noted 10.7% [2.5 µM] | MALME-3M melanoma; 10 µM unless noted 20% [2.5 µM] | MDA-MB-231 breast; 10 µM unless noted 35% [2.5 µM] | SF-268 CNS; 10 µM unless noted 32.1% [2.5 µM] | SF-295 CNS; 10 µM unless noted 18% [2.5 µM] | SF-539 CNS; 10 µM unless noted 31.1% [2.5 µM] | M14 melanoma; 10 µM unless noted 17.7% [2.5 µM]
active: RXF 393 renal; 10 µM unless noted -17.9% [2.5 µM] | UACC-257 melanoma; 10 µM unless noted -9.62% [2.5 µM]

CN(C)CCNc1ncc(F)c(-c2cnc3cc(-c4cnn(C)c4)ccn23)n1
inactive: DU-145 prostate; 0.005 µM 107% | DU-145 prostate; 30 µM 27.5% | K-562 leukemia; 0.005 µM 102% | K-562 leukemia; 30 µM 41.6% | MALME-3M melanoma; 0.005 µM 99.7% | MALME-3M melanoma; 30 µM 53.5% | MDA-MB-231 breast; 0.005 µM 98.4% | MDA-MB-231 breast; 30 µM 54.3% | RXF 393 renal; 10 µM unless noted 110% [0.005 µM] | SF-268 CNS; 0.005 µM 100% | SF-268 CNS; 30 µM 57.7% | SF-295 CNS; 0.005 µM 102% | SF-295 CNS; 30 µM 70.8% | SF-539 CNS; 0.005 µM 97.2% | SF-539 CNS; 30 µM 46.3% | UACC-257 melanoma; 0.005 µM 100% | UACC-257 melanoma; 30 µM 93.5% | M14 melanoma; 10 µM unless noted 107% [0.005 µM]

CCOC(=O)C(=CCC(C)C)C(=O)OCC
inactive: DU-145 prostate; 10 µM unless noted 99.3% | K-562 leukemia; 10 µM unless noted 125% | MALME-3M melanoma; 10 µM unless noted 120% | MDA-MB-231 breast; 10 µM unless noted 99.6% | RXF 393 renal; 10 µM unless noted 113% | SF-268 CNS; 10 µM unless noted 94.9% | SF-295 CNS; 10 µM unless noted 120% | SF-539 CNS; 10 µM unless noted 95.7% | UACC-257 melanoma; 10 µM unless noted 110% | M14 melanoma; 10 µM unless noted 95.7%

O=C1/C(=C/c2ccc(-c3ccccc3C(F)(F)F)o2)SC(=S)N1CCc1ccc(O)cc1
inactive: DU-145 prostate; 10 µM unless noted 66.2% | K-562 leukemia; 10 µM unless noted 17.5% | MALME-3M melanoma; 10 µM unless noted 32.2% | MDA-MB-231 breast; 10 µM unless noted 67% | RXF 393 renal; 10 µM unless noted 71.2% | SF-268 CNS; 10 µM unless noted 51.4% | SF-295 CNS; 10 µM unless noted 54.4% | SF-539 CNS; 10 µM unless noted 54.2% | UACC-257 melanoma; 10 µM unless noted 67% | M14 melanoma; 10 µM unless noted 34.4%

NC1=CC(=O)c2cccnc2C1=O
active: DU-145 prostate; 10 µM unless noted -1.98% | K-562 leukemia; 10 µM unless noted -48.4% | MALME-3M melanoma; 10 µM unless noted -81.4% | MDA-MB-231 breast; 10 µM unless noted -13.5% | SF-268 CNS; 10 µM unless noted -0.409% | SF-539 CNS; 10 µM unless noted -89.2% | UACC-257 melanoma; 10 µM unless noted -48.4% | M14 melanoma; 10 µM unless noted -88.6%
inactive: RXF 393 renal; 10 µM unless noted 15.8% | SF-295 CNS; 10 µM unless noted 22.4%
